# From PubChem BioAssay
# A549 tox-1 = A549 cytotoxicity, counter-screen for Nrf2 inhibitors. A549 ARE-Fluc cells, CellTiter-Fluor viability, 18-24 h. Potency, µM (highest dose often 46 µM), usual class: inhibitors. 390,000 compounds, 0.16% hits. AID 504648
#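 A549 ARE_Fluc cells in 5% FBS OPTI-MEM were exposed to compounds in concentration-response for 18-24 h at 37 deg C. Viability was read by CellTiter-Fluor fluorescence (Ex 405/Em 525) after 30 min, before the luciferase read.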
# Nrf2 ARE act = Nrf2 pathway activation | AREc32 ARE-luciferase reporter (MCF7-derived line), luminescence, 24 h | Potency, µM (series often up to 46.1 µM), actives largely listed as activators | 410,000 compounds, 0.31% hits | AID 624171; also: nearly all actives have a fitted effect of over 65% in size
#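 For detection, Steady-Glo was added and plates sat 30 min at RT; before that, AREc32_Fluc cells grown overnight in OPTI-MEM/5% FBS had been treated with 23 nL compound for 24 hr at 37 deg C.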
# TrxR1 substrate = rat thioredoxin reductase 1 substrate activity; O89049; Potency, µM (top dose mostly 114 µM); purified TrxR1 substrate turnover, NADPH consumption readout; 390,000 compounds, 0.01% hits; also: nearly all actives have a fitted effect of over 50% in size
#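 Rat TrxR1, dispensed at 90 nM, was prereduced with 400 uM NADPH (final) for 5 min at ~22 deg C, then incubated with compound 15 min before 400 uM selenite. A first-read NADPH fluorescence drop versus no-compound background flagged substrates.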
# rTrxR1 inhibitor = rat TrxR1 inhibition | Potency, µM (doses to about 114 µM), usual class: inhibitors | 390,000 compounds, 1% hits | recombinant rTrxR1, NADPH fluorescence consumption, selenite substrate | O89049; also: nearly all actives have a fitted effect of over 65% in size
#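 Rat TrxR1 (90 nM in the dispensed reagent) was pre-reduced with 400 uM NADPH for 5 min at room temperature, then incubated with compound for 15 min. After 400 uM selenite was added, NADPH fluorescence (Ex 340/Em 450 nm) was followed for 8 min.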
# GALK inh = blocks human galactokinase activity; Purified GALK, Kinase-Glo residual ATP luminescence; Potency, µM (titrated, usually from 57.5 µM), most hits filed as inhibitors; 270,000 compounds, 0.007% hits
# Target sequence (P51570 whole entry, looked up): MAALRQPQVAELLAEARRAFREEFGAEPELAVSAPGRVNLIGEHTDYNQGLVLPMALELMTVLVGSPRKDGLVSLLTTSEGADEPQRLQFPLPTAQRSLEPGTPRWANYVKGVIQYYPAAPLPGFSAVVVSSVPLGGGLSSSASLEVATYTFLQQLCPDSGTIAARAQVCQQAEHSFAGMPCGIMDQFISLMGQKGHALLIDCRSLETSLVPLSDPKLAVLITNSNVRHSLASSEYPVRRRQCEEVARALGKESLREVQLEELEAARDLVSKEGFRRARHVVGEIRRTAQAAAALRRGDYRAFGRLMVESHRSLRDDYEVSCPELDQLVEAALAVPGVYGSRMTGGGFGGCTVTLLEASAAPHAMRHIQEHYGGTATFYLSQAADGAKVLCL
#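 Kinase-Glo Plus luminescence measured ATP left after a 1 h room-temperature reaction. The reaction used 5 nM GALK, 100 uM galactose and 35 uM ATP at pH 8.0 (20 mM HEPES, 5 mM MgCl2, 60 mM NaCl, 1 mM DTT, 0.01% BSA).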
# Nrf2 block = inhibitors of Nrf2 signaling; A549 ARE-Fluc reporter, luciferase luminescence, 18-24 h; Potency, µM (top dose mostly 46 µM), most hits filed as inhibitors; 360,000 compounds, 2.1% hits; also: nearly all actives have a fitted effect of over 60% in size
#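 A549 ARE_Fluc cells, 5000/well, 5% FBS OPTI-MEM; compounds in dose-response, 18-24 h at 37 °C/5% CO2; CellTiter-Fluor viability read (Ex 405/Em 525), then BugLite luciferase luminescence = Nrf2 activity.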
# FLuc counter 3 = blocks purified firefly luciferase in Nrf2 counterscreen; Potency, µM (top dose mostly 57.5 µM), hits mostly inhibitors; purified firefly luciferase, luminescence inhibition; AID 720522; 1,400 compounds, 4% hits; shares compounds with Nrf2 block; also: nearly all actives have a fitted effect of over 65% in size
# A549 tox-2 = A549 cytotoxicity, Nrf2 inhibitor counterscreen | A549 ARE-Fluc cells, cytotoxicity counterscreen | Potency, µM (titrated, usually from 46.1 µM), hits mostly inhibitors | shares compounds with Nrf2 block | 1,400 compounds, 2% hits;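 also: cells exposed to compounds for 18 to 24 hours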
# Nrf2 ARE inh = reduces Nrf2 ARE reporter signal in A549 cells; shares compounds with Nrf2 block; A549 ARE-firefly luciferase reporter, luminescence; Potency, µM (highest dose often 46.1 µM), most hits filed as inhibitors; 1,400 compounds, 74% hits; AID 720524; also: nearly all actives have a fitted effect of over 65% in size
# A number is an active result; i = inactive; ? = inconclusive; nt = no result shown; [ ] = another dose, or the depositor's remark. This is a sample that favours compounds with a hit; in the whole collection about 3% have one here. Calls follow the shape of the dose curve; as a rule, active = well fitted curve in the direction sought with a large enough effect; inconclusive = small, poorly fitted or top-dose-only effect, or another doubt; inactive = no such curve, though single readings can be large; an effect the other way counts as inactive or inconclusive.
SMILES,A549 tox-1,Nrf2 ARE act,TrxR1 substrate,rTrxR1 inhibitor,GALK inh,Nrf2 block,FLuc counter 3,A549 tox-2,Nrf2 ARE inh
O=S(=O)(NC(=S)NC1CCCCC1)c1cccs1,i,i,i,?,i,i,nt,nt,nt
Cc1[nH]c2ccccc2c1C(=O)COC(=O)C1CC(O)CN1S(=O)(=O)c1ccc(Cl)cc1 (configuration not stated),i,i,i,i,nt,i,nt,nt,nt
C[n+]1ccc(C(c2c[nH]c3ccccc23)c2cc[n+](C)c3ccccc23)c2ccccc21,nt,nt,i,i,nt,nt,nt,nt,nt
O=C(N/N=C/c1sc(N2CCOCC2)nc1-c1ccccc1)c1cccc(S(=O)(=O)N2CCCC2)c1,?,i,i,i,i,2.59µM,i,i,23.1µM
CC1=C(C(=O)NC2CCCc3c2cnn3-c2cccc(C)c2C)OCCO1 (configuration not stated),i,i,i,i,i,7.31µM,i,i,11.6µM
CC(C)(C)c1ccc(-n2ncc3c2CCCC3NC(=O)C2(C(N)=O)CC2)cc1 (configuration not stated),i,i,i,i,i,1.3µM,i,i,nt
COc1ccc2c(/C=C/c3cc[n+](C)cc3)c[nH]c2c1,?,i,i,i,nt,1.3µM,i,?,1.6µM
CC1(C)CC(N2CCCCC2)=CC(=[N+]2CCCCC2)C1,i,i,i,i,i,2.3µM,i,i,9.2µM
COc1ccc(/C=C/c2ccccn2)cc1,nt,nt,i,i,nt,nt,i,i,2.3µM
COc1ccccc1NC(=O)CSc1ccc(-c2cccs2)nn1,i,i,i,i,i,?,nt,nt,nt
Cc1ccc(CN(Cc2cccn2-c2nnc(N3CCCC3=O)s2)C(=O)Nc2ccccc2C(F)(F)F)cc1,i,i,i,i,nt,?,nt,nt,nt
COc1ccc(-c2oc3ncn4nc(-c5ccccc5O)nc4c3c2-c2ccc(OC)cc2)cc1,i,i,i,i,nt,i,nt,nt,nt
CCN1CCS/C1=C\C=C\C1=[N+](CC)CCS1,?,i,?,i,i,1.6µM,i,?,6.5µM
COc1ccc(OC)c(NC(=O)CSc2nc(=O)n(CCN(C)C)c3c2CCC3)c1,i,i,i,i,nt,nt,nt,nt,nt
Cc1nn(C)c(C)c1NC(=O)COc1ccc(Cl)cc1Br,i,i,i,i,nt,8.2µM,i,i,7.3µM
N#C/C(=N\Nc1cccc(C(F)(F)F)c1)C(=O)c1ccsc1,i,i,i,i,i,?,21µM,?,nt
Cc1ccc2nc3sc(C(=O)Nc4ccc(N5CCOCC5)cc4)c(N)c3cc2c1,nt,nt,nt,nt,i,nt,nt,nt,nt
COc1ccc(NC(=O)CCCn2c(=O)c3cccn3c3cccnc32)cc1Cl,i,i,i,i,nt,i,nt,nt,nt
CCOC(=O)c1cccc(NS(=O)(=O)c2cc(Br)cc3c2N(C(=O)C2CC2)CC3)c1,i,i,i,?,nt,i[9.27 µM],nt,nt,nt
O=c1[nH]c(=O)n(C2OC(CO)C(O)C2O)cc1F (configuration not stated),?,i,i,i,nt,?,i,?,0.15µM
O=C1CCC2S/C(=C/Nc3ccc(C(F)(F)F)cc3)C(=O)N12 (configuration not stated),i,i,i,i,i,1.03µM,10.7µM,i,4.11µM
CCOc1cc(/C=N/O)ccc1OCc1ccc([N+](=O)[O-])cc1,i,i,i,i,i,i,nt,nt,nt
Cc1ccc(S(=O)(=O)N(C)Cc2ccc(C(=O)N/N=C/c3ccc(OC(F)F)cc3)cc2)cc1,i,i,i,i,i,5.8µM,i,i,6.5µM
Cc1nc2ccn(Cc3cccnc3)c(=O)c2cc1C(=O)NCc1ccccc1,i,i,i,i,nt,i,nt,nt,nt
O=C(CSc1nnc(Cn2nnc3ccccc32)o1)N(Cc1ccc(Cl)cc1)c1ccccc1,?,i,i,i,i,5.8µM,i,i,9.2µM
SMILES,A549 tox-1,Nrf2 ARE act,TrxR1 substrate,rTrxR1 inhibitor,GALK inh,Nrf2 block,FLuc counter 3,A549 tox-2,Nrf2 ARE inh
CN1/C(=C\C=[N+](C)c2ccccc2)C(C)(C)c2ccccc21,9.2µM,i,i,i,i,0.82µM,i,?,1.16µM
O=C(Nc1c(C(=O)Nc2cccc(C(F)(F)F)c2)oc2ccccc12)c1cc(=O)c2ccccc2o1,i,i,i,i,nt,i,nt,nt,nt
Nn1cnnc1SCC(=O)Nc1ccc(C2CCCCC2)cc1,i,i,i,i,i,i,nt,nt,nt
CCc1ccccc1NC(=O)CSc1nnc(-c2cc(OC)c(OC)c(OC)c2)o1,i,i,i,i,nt,i,nt,nt,nt
CN(CC(=O)Nc1ccccc1Br)c1ncnc2sccc12,i,i,i,i,i,9.2µM,i,i,?
O=S1(=O)N=C(OCc2ccccc2)c2ccccc21,i,nt,nt,nt,nt,?,nt,nt,nt
Cc1[nH]c2ccccc2c1SCc1nnc(SCc2ccc(Cl)cc2)n1C,i,i,i,i,nt,?,nt,nt,nt
O=C1c2ccccc2C(=O)N1Nc1ccccc1,i,i,i,i,i,i,nt,nt,nt
COc1ccc(CN(C(=O)Nc2ccccc2)c2ccccn2)cc1OC,i,i,i,i,nt,i,nt,nt,nt
Nc1c(Cl)ncnc1N/N=C/c1ccccn1,?,i,i,?,i,5.2µM,?,?,2.1µM
O=C(Nc1ccc(-c2nc3ccccc3o2)cc1)c1cc(-n2cnnc2)ccc1Cl,i,i,i,i,i,?,nt,nt,nt
COc1ccccc1N1CCN(c2ccc(=O)n(CC(=O)Nc3ccc(F)c(F)c3)n2)CC1,i,i,i,i,nt,i,nt,nt,nt
CC(=O)c1c(C)[nH]c(C(=O)OCc2c(F)cccc2Cl)c1C,i,i,i,i,i,5.2µM,i,i,15µM
CCCn1c(=O)sc2cc(NC(=O)c3ccccc3OCC)ccc21,i,i,i,i,nt,i,nt,nt,nt
C[C@H](CO)N1C[C@H](C)[C@@H](CN(C)C(=O)NC2CCCCC2)Oc2c(NC(=O)CCC(F)(F)F)cccc2C1=O,i,i,i,i,nt,i,nt,nt,nt
Cc1ccc(CCNC(=O)c2ccc(CNS(=O)(=O)c3ccc(F)cc3)cc2)cc1,i,i,i,i,nt,nt,nt,nt,nt
CN(C)C(=S)NC(=O)C(c1ccccc1)c1ccccc1,i,i,i,i,i,i,nt,nt,nt
O=C(c1ccc2c(c1)CCN2S(=O)(=O)c1ccc(Cl)cc1)N1CCN(c2ccccc2)CC1,i,i,i,i,nt,?,nt,nt,nt
CC[n+]1ccc(/C=C/c2c[nH]c3ccccc23)cc1,?,i,i,i,i,1.3µM,i,?,4.6µM
